This is an account of results in PubChem BioAssay AID434970 (Sanford-Burnham Center for Chemical Genomics, 2010).

Among all 11,000 compounds or so, about 310 (2.8%) were called active. The sample holds actives, similar compounds and a random draw of the others, so the mix is not that of the screen. Cut-off read from the data, not from the text of the source: active = activity change below about -85%; inactive = the rest.

The assay concerns intestinal alkaline phosphatase [Mus musculus]. As to the kind of experiment: mouse intestinal phosphatase enzyme activation – biochemical, luminescence, single concentration, confirmation (AID 434970). To be noted: purified mouse IAP, CDP-Star luminescence, 30 min, at 10 µM; activation factor: measured here: IAP activation factor, stronger effect = higher value; activity change, negative = activation: stronger effect = lower value.
As for `COc1ccc(CCNC(=O)CC2COc3ccccc3O2)cc1OC` (configuration not stated), the activation factor was 1.06 and the activity change, negative = activation is -5.55% (inactive).

Take `CC(C)C(OC(=O)c1ccco1)C(=O)NC1CCCCC1` (configuration not stated): the activation factor stood at 0.964 and the activity change, negative = activation is 3.65% (inactive).

For the compound `C[C@H](CO)N1C[C@H](C)[C@@H](CN(C)C(=O)Nc2ccc(C(F)(F)F)cc2)Oc2ccc(NC(=O)NC3CCCCC3)cc2C1=O`, the activation factor was determined as 1.76 and the activity change, negative = activation was -76.3% (inactive).

Regarding `CCn1nc(C(=O)Nc2cccc(C(F)(F)F)c2)c(Cl)c1Cl`, the activation factor is 0.952 and the activity change, negative = activation is 4.85% (inactive).

In the case of `CN(c1ccccc1C(=O)NCc1ccccn1)S(C)(=O)=O`, the activation factor is 1.03 and the activity change, negative = activation was -3.4% (inactive).

For `Cc1oc(-c2ccc3c(c2)OCCO3)cc1C(=O)NC(CCC(=O)O)C(=O)O` (configuration not stated), the activation factor worked out at 0.95 and the activity change, negative = activation was 5.05% (inactive).

Take `CCOC(=O)Cc1cc(=O)n(-c2nc3ccccc3s2)[nH]1`: the activation factor amounted to 0.806 and the activity change, negative = activation was 19.4% (inactive).

Consider `Cc1ccc(Nc2c3c(nc4ncnn24)CC(C)CC3)cc1` (configuration not stated), for which the activation factor turned out to be 1.02 and the activity change, negative = activation was -2.1% (inactive).

Turning to `CCCc1n[nH]c2c1/C(=N\O)CCC2`, the activation factor was found to be 1.05 and the activity change, negative = activation is -5.35% (inactive).

For `CC(C)[C@@H](CO)N(C)S(=O)(=O)c1ccccc1Br`, the activation factor came out at 1.01 and the activity change, negative = activation is -0.85% (inactive).

As to `CCOc1ccccc1NC(=O)N1C2CCCC1CC(NC(=O)C1CC1)C2` (configuration not stated), the activation factor turned out to be 1.05 and the activity change, negative = activation is -5.1% (inactive).

For the compound `Cn1nc(C(=O)Nc2cccc(C(F)(F)F)c2)ccc1=O`, the activation factor stood at 1.13 and the activity change, negative = activation is -12.9% (inactive).

In the case of `CCOC(=O)C1=CN(Cc2ccc(Br)cc2)S(=O)(=O)NC1C` (configuration not stated), the activation factor amounted to 0.968 and the activity change, negative = activation is 3.25% (inactive).

With `O=C1OCCN1C(=O)[C@H]1[C@H](c2ccccc2)C(c2cccc(Cl)c2)=NN1c1ccccc1`, the activation factor is 1.01 and the activity change, negative = activation is -1.05% (inactive).

As to `CC[C@]1(C(=O)OC)[C@H]2C(=O)N(C)C(=O)[C@H]2[C@H]2CN(C)C(=NC3CCCCC3)N21`, the activation factor stood at 0.984 and the activity change, negative = activation was 1.6% (inactive).

With `COC(=O)c1oc2ccc(Cl)cc2c1N`, the activation factor came to 0.915 and the activity change, negative = activation was 8.55% (inactive).

Consider `Cn1nnnc1SCC(=O)N1CCN(c2ccc(Cl)cc2)CC1`, for which the activation factor is 1.06 and the activity change, negative = activation is -5.85% (inactive).

As for `COc1ccccc1C(=O)N1CCN=C1c1ccccc1`, the activation factor was determined as 0.974 and the activity change, negative = activation was 2.55% (inactive).

Take `CCCCOc1ccc(NC2=NC3(CCCCC3)N=C(N)N2)cc1`: the activation factor came out at 5.53 and the activity change, negative = activation was -453% (active).

As for `CC(=O)c1ccc(NC(=O)CCn2c(=O)oc3ccccc32)cc1`, the activation factor worked out at 1.03 and the activity change, negative = activation was -3.25% (inactive).

On to `CCOc1ccc(CN2CCC(n3nccc3NC(=O)CCCc3ccccc3)CC2)cc1`, for which the activation factor came to 1.83 and the activity change, negative = activation was -83% (inactive).

Turning to `COC(=O)c1cccc(NC(=O)Nc2ccc(Cl)cc2)c1`, the activation factor stood at 1.48 and the activity change, negative = activation was -47.6% (inactive).

For `CCN(CC)C(C(=O)Nc1ccc(C(C)C)cc1)c1ccc2c(c1)OCO2` (configuration not stated), the activation factor came out at 1.48 and the activity change, negative = activation was -48.4% (inactive).

Consider `CC(CNC(=S)Nc1cc(F)cc(F)c1)CSc1ccc(Cl)cc1` (configuration not stated), for which the activation factor is 1.3 and the activity change, negative = activation was -29.9% (inactive).

Turning to `O=C(NCC(=O)N(CC1CCCO1)C1(C(=O)NC2CCCC2)CCCCC1)c1ccccc1` (configuration not stated), the activation factor came out at 1.03 and the activity change, negative = activation was -3.2% (inactive).

`O=C(CSc1ncn[nH]1)CSc1ncn[nH]1`: the activation factor worked out at 0.517 and the activity change, negative = activation was 48.3% (inactive).

Regarding `CCOC(=O)c1c(C)[nH]c(C(=O)COC(=O)C2CC(=O)N(Cc3ccccc3)C2)c1C` (configuration not stated), the activation factor worked out at 0.964 and the activity change, negative = activation was 3.55% (inactive).

As for `CCc1ccc(NC(=O)NCC2CCN(Cc3cccc(Cl)c3)CC2)cc1`, the activation factor came out at 2.2 and the activity change, negative = activation was -120% (active).

For the compound `C#CCOCCOCCOCCNc1nc(N2CCN(C(=O)CCCCCCCCCCNC(=O)[C@@H](CCSC)n3cc(CCO)nn3)CC2)nc(N2CCN(C(=O)CCCCCCCCCCNC(=O)[C@H](CCSC)n3cc(CCO)nn3)CC2)n1`, the activation factor was found to be 1.78 and the activity change, negative = activation was -77.9% (inactive).

Take `COc1cc(=O)n(C)c2cc(N(C)C)ccc12`: the activation factor stood at 0.917 and the activity change, negative = activation is 8.35% (inactive).

As to `Cc1ccc(OC(F)F)c(NC(=O)Nc2cccc(C(F)(F)F)c2)c1`, the activation factor amounted to 1.6 and the activity change, negative = activation is -60.4% (inactive).

`O=C(Nc1cccc(C(F)(F)F)c1)Nc1ccc(N2CCCC2)c(S(=O)(=O)Nc2ccccc2Cl)c1`: the activation factor stood at 1.67 and the activity change, negative = activation was -66.9% (inactive).

For the compound `Cc1ccc(/C(N)=N/OC(=O)Oc2ccccc2)cc1`, the activation factor turned out to be 0.99 and the activity change, negative = activation is 1% (inactive).

On to `Cc1ccccc1NC(=S)NCCC(c1ccccc1)c1ccccc1`, for which the activation factor came to 1.96 and the activity change, negative = activation is -96% (active).

Take `CCCCN1CCc2c([nH]c3c(C)cccc23)C1=O`: the activation factor was 1.06 and the activity change, negative = activation is -6.35% (inactive).

Take `COc1cccc(Cn2cnc3c(NS(=O)(=O)c4ccc(Cl)cc4Cl)c(C)c(C)cc32)c1`: the activation factor came out at 0.985 and the activity change, negative = activation was 1.45% (inactive).

For `CCN(CC)c1ccc(S(=O)(=O)N2CCOCC2)cc1NC(=O)Nc1ccccc1`, the activation factor is 2.53 and the activity change, negative = activation was -153% (active).

`O=C(CN1CCOCC1)Nc1cccc(C(=O)Nc2cccc(C(F)(F)F)c2)c1`: the activation factor turned out to be 1.03 and the activity change, negative = activation is -2.95% (inactive).

In the case of `O=C1c2ccccc2[C@@H]2C[C@@H](O)[C@H](Nc3ccccc3Cl)CCN12`, the activation factor was 0.989 and the activity change, negative = activation was 1.1% (inactive).

For `CSc1ccc(CN2CCC(n3nccc3NC(=O)CCCc3ccccc3)CC2)cc1`, the activation factor is 2.27 and the activity change, negative = activation is -126% (active).

For `O=C(Nc1cccc(F)c1)Nc1cccc(Cl)c1`, the activation factor was 2.11 and the activity change, negative = activation was -111% (active).
